dFosB act = enhances mouse delta FosB homodimer DNA binding. P13346. purified delta FosB, TAMRA-CDK5 oligo fluorescence polarization; percent of positive-control signal above neutral wells. activation, % at 25 µM. 0.99% of 340,000 active. AID 493131;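 active = mean activation above about 17%, with every replicate also reaching it, limit read from the data, passing the limit was not always enough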
PvdQ acylase = P. aeruginosa PvdQ acylase inhibition; purified PvdQ acylase, fluorescence plate reader; 0.063% of 340,000 active; inhibition, % at 10 µM; AID 488965; in the data active = inhibition above about 30%, passing the limit was not always enough;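 also: 0% = vehicle neutral wells and 100% = reference inhibitor wells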
PglD inh = inhibitors of Campylobacter jejuni PglD acetyltransferase | purified PglD enzyme, DTNB colorimetric CoA detection | inhibition, % at 12.5 µM | 0.098% of 360,000 active | AID 602405; in the data active = inhibition above about 16%, passing the limit was not always enough
FGF22 binding = shifts melting point of recombinant human FGF22; 1.5% of 340,000 active; activity (Tm shift, normalised), % at 9.99 µM; AID 651658; recombinant FGF22 thermal shift, SYPRO orange fluorescence; percent of sucrose octasulfate shift, DMSO zero; Q9HCT0;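 active = mean Tm shift, scaled 0 neutral to 100 positive control, at about 1.3% or above, every replicate too, limit read from the data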
Target sequence (Q9HCT0 whole entry, looked up): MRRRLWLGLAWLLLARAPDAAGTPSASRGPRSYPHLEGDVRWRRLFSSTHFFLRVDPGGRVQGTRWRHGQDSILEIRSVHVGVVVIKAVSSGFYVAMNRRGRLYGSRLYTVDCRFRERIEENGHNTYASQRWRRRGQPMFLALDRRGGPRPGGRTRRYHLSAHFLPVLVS
SIRT5 block = inhibitors of human sirtuin-5 desuccinylase; Q9NXA8; 1.1% of 330,000 active; Purified SirT5, succinyl-peptide AMC, trypsin-coupled fluorescence; inhibition, % at 15 µM; in the data active = inhibition above about 15%
Target sequence (Q9NXA8 whole entry, looked up): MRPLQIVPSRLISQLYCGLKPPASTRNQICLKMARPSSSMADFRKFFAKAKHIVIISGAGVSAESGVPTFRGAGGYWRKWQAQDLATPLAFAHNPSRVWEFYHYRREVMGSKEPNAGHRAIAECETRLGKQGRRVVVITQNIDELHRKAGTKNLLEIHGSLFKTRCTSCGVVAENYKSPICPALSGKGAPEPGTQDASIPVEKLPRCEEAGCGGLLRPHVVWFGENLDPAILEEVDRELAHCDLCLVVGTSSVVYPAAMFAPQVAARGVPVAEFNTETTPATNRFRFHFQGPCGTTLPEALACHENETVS
CDK5 inh = blocks human CDK5/p35 kinase activity; Q00535+Q15078; Recombinant CDK5/p35, ADP-Glo luminescence, 60 min; inhibition, % at 10 µM; 0.01% of 330,000 active;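 active = highest replicate inhibition of at least 50% and at least 75% of replicates reaching 50%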;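 also: plate controls were DMSO neutral control for no effect and GW8510 at 10 µM for full effect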
* = called active by the depositor; nt = not tested or not shown; ! = a repeat was not active. Only some compounds are listed: those with a hit (about 2.8% of all), similar ones and a draw of the others.

SMILES | dFosB act | PvdQ acylase | PglD inh | FGF22 binding | SIRT5 block | CDK5 inh
COc1ccccc1C(=O)NC(=O)CSc1ccc(C)c(C)c1 | -4.6 | 29.1 | nt | 43.0* | nt | -1.4
COc1ccc(-c2cc(=O)oc3cc(OC(C)C(=O)NCc4ccccn4)ccc23)cc1 (configuration not stated) | -9.3 | -0.8 | -1.5 | 48.8* | nt | -0.6
Cc1ccc(S(=O)(=O)Nc2ccc3c(c2)C(=O)N([C@H](C)CO)C[C@@H](C)[C@H](CN(C)C(=O)NC2CCCCC2)OCCCC[C@H](C)O3)cc1 | nt | nt | 2.0 | -0.3 | 5.1 | nt
COc1ccc(NC(=O)N[C@H]2CC[C@@H](CCNC(=O)Cc3ccncc3)O[C@@H]2CO)cc1 | nt | nt | 0.0 | -0.3 | -1.3 | nt
CCOc1cc(/C=C2\SC(=N)N(c3nonc3N)C2=O)ccc1OCC(N)=O | 1.3 | -6.7 | -1.9 | nt | nt | -1.6
CCCCn1c(-c2csc(C(C)C)c2)n[nH]c1=S | -6.0 | 9.3 | -9.8 | 0.0 | 17.1* | 4.1
Cn1c(SCc2ccccc2)nnc1-c1ccncc1 | -1.0 | -4.9 | -3.0 | 0.4 | -3.0 | -0.3
O=C(C[C@H]1CC[C@H]2[C@@H](COC[C@@H](O)CN2C(=O)c2ccccc2)O1)NCc1cccc(F)c1 | nt | nt | 0.4 | 0.2 | -3.0 | nt
O=C(Nc1ccc(N2CCN(Cc3ccccc3)CC2)cc1)c1ccccc1[N+](=O)[O-] | -8.8 | -10.0 | nt | -0.2 | 3.6 | 0.7
COc1ccc(NC(=O)N(C)C[C@@H]2OCc3ccccc3-c3ccccc3C(=O)N([C@@H](C)CO)C[C@H]2C)c(OC)c1 | nt | nt | 2.6 | 0.0 | -6.7 | nt
O=S(=O)(c1cccc(NC(=S)N2CCN(c3cccc(Cl)c3)CC2)c1)C(F)F | 4.2 | -16.6 | nt | -0.1 | -2.1 | 0.3
Cc1ccc(-c2ccc3c(c2)O[C@H](CN(C)C(=O)C2CC2)[C@@H](C)CN([C@H](C)CO)S3(=O)=O)cc1 | nt | nt | -0.5 | -0.1 | 5.9 | nt
CCc1ccc(CNC(=O)c2nn(C)c3c2CS(=O)(=O)c2ccccc2-3)cc1 | 2.9 | 4.5 | -1.8 | 67.9* | -8.4 | 0.9
O=C(/C=C/c1ccco1)Nc1ccc(N2CCCC2)cc1 | 41.3* | -5.2 | nt | -0.1 | -2.3 | 1.1
COc1ccc(/C=C(\C#N)C(=O)OCC(=O)NC2CC2)cc1 | 7.0 | 10.6 | nt | 43.8* | -5.7 | 0.4
C/C(N)=C(/C#N)C(=O)CSc1nnc(Nc2ccccc2)s1 | 5.4 | -1.7 | nt | 0.1 | 18.2* | 4.2
COc1ccc(-c2csc3nc(C(C)C)oc(=O)c23)cc1OC | 4.1 | -13.8 | 2.7 | nt | 23.6* | -1.7
Nc1ccc(C(=O)OCC(=O)N2c3ccccc3Sc3ccccc32)cc1[N+](=O)[O-] | -8.1 | 0.5 | -7.0 | nt | nt | 1.2
COC(=O)[C@]1(Cc2ccccc2)N[C@H](CN(C)C(=O)c2ccc(F)cc2)[C@@H]2C(=O)N(C)C(=O)[C@@H]21 | -2.7 | 11.8 | -1.3 | 42.9* | nt | 5.3
C[C@H](CO)N1C[C@H](C)[C@H](CN(C)Cc2ccncc2)Oc2ccc(NC(=O)CCN3CCOCC3)cc2CC1=O | nt | nt | 5.5 | -0.5 | -5.2 | nt
O=C(Nc1ccccc1F)N[C@@H]1CC[C@H](CCNC(=O)C2CCCCC2)O[C@H]1CO | nt | nt | 9.4 | -0.4 | 2.9 | nt
CC(CCc1ccco1)NC(=O)CCc1nnc2ccc(NCc3ccc(Cl)cc3)nn12 (configuration not stated) | -1.7 | -7.1 | -3.2 | 0.0 | -1.1 | nt
Cc1ccc(S(=O)(=O)N(C)C[C@H]2Oc3ccc(NC(=O)Nc4c(C)noc4C)cc3C(=O)N([C@H](C)CO)C[C@@H]2C)cc1 | nt | nt | 3.7 | 0.4 | 13.8 | nt
CC(C)c1nc(SCC(=O)c2ccc(F)cc2)c2ccccc2n1 | -9.0 | 13.0 | nt | 43.1* | -0.9 | 0.0
COCC(=O)N1[C@H](CO)[C@@H](c2ccccc2)[C@@H]1CNC(=O)c1ccccn1 | nt | nt | -2.4 | -0.8 | 15.1* | nt
SMILES | dFosB act | PvdQ acylase | PglD inh | FGF22 binding | SIRT5 block | CDK5 inh
CC(=O)Nc1cccc(NC(=O)c2cccc3cccnc23)c1 | -55.2 | -10.5 | 3.0 | 0.0 | 15.1* | 0.3
COC(CNC(=O)C1CCCN(S(=O)(=O)c2c(C)noc2/C=C/c2cccs2)C1)OC (configuration not stated) | -3.5 | -3.1 | nt | 1.4* | -1.0 | -0.8
O=C1NC(=O)C2(Br)Nc3ccc(Br)cc3C(=O)C2N1 (configuration not stated) | 3.4 | 7.6 | 4.2 | 1.4* | 0.6 | 1.3
C[C@H]1CN([C@@H](C)CO)C(=O)c2c(c3ccccc3n2C)-c2ccccc2CO[C@@H]1CN(C)C(=O)c1cc(Cl)cc(Cl)c1 | nt | nt | nt | 1.2 | 0.6 | nt
Cc1noc(C)c1S(=O)(=O)N(C)C[C@@H]1Oc2c(NS(=O)(=O)c3cn(C)cn3)cccc2C(=O)N([C@H](C)CO)C[C@H]1C | nt | nt | 0.8 | 0.1 | -0.8 | nt
Cc1ccccc1Nc1nc(Nc2ccccc2C)nc(SC2=NCCS2)n1 | 1.2 | -8.2 | -4.8 | 0.0 | 0.8 | -0.5
Cc1noc(C)c1NC(=O)N(C)C[C@@H]1Oc2c(cccc2N(C)C)C(=O)N([C@@H](C)CO)C[C@H]1C | nt | nt | 0.9 | -0.1 | 1.6 | nt
COc1ccc(CNC(=O)c2cc(=O)c3ccc(C)c(C)c3o2)cc1 | 4.9 | 5.8 | -1.8 | -0.3 | -2.6 | 1.4
COCC#Cc1ccc2c(c1)O[C@@H](CN(C)C(=O)Nc1ccc(OC)cc1)[C@@H](C)CN([C@@H](C)CO)S2(=O)=O | nt | nt | 2.0 | 0.4 | -4.9 | nt
CC(=O)C(Cc1ccccc1)(Cc1ccccc1)C(C)=O | -0.7 | 0.0 | -3.1 | 0.6 | -3.7 | -1.5
CC(C)OC(=O)CSc1nc(Cc2cccs2)nc2ccccc12 | 5.6 | -7.9 | nt | 44.2* | 0.0 | 0.2
C[C@@H]1CN([C@@H](C)CO)C(=O)Cc2cc(NC(=O)CCN3CCOCC3)ccc2O[C@@H]1CN(C)Cc1ccncc1 | nt | nt | 0.5 | -0.3 | 16.0* | nt
CNC[C@H]1OCCCC[C@H](C)Oc2ccc(NS(=O)(=O)c3ccc(C)cc3)cc2C(=O)N([C@@H](C)CO)C[C@@H]1C | nt | nt | -1.8 | -0.4 | 6.1 | nt
C/C=C/c1ccc2c(c1)O[C@@H](CN(C)C(=O)Cc1ccncc1)[C@H](C)CN([C@H](C)CO)S2(=O)=O | nt | nt | 1.2 | 0.2 | -3.8 | nt
COc1cc(/C=N/Nc2ncc(C(F)(F)F)cc2Cl)cc(OC)c1O | -7.3 | 1.4 | nt | nt | nt | -1.8
C[C@H]1CCCCO[C@H](CN(C)Cc2ccc3c(c2)OCO3)[C@@H](C)CN([C@@H](C)CO)C(=O)c2cc(NC(=O)Nc3ccc(F)cc3)ccc2O1 | nt | nt | 1.1 | -0.6 | 14.4 | nt
COc1cccc(-c2ccc3c(c2)O[C@@H](CN(C)C(=O)c2ccccc2F)[C@H](C)CN([C@@H](C)CO)S3(=O)=O)c1 | nt | nt | 1.2 | -0.1 | 20.1* | nt
CC(=O)Nc1cccc(Oc2ncnc3scc(-c4ccccc4)c23)c1 | -44.4 | -20.0 | -2.7 | nt | nt | -0.5
CC(SC(=S)N1CCCC1)C(=O)O (configuration not stated) | 2.3 | -8.0 | nt | 0.2 | 20.3* | -1.2
O=C(C[C@@H]1CC[C@@H]2[C@H](COC[C@@H](O)CN2S(=O)(=O)c2ccc(Cl)cc2)O1)NCCN1CCCC1 | nt | nt | -1.8 | -0.6 | 1.8 | nt

High-throughput results deposited in PubChem BioAssay by Broad Institute.
